Here are results for 18 compounds from PubChem BioAssay.

Assay [1] is described as follows: antimalarial activity against Dd2 strain (AID 2302;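 active = growth inhibition above 50% at the single 2 µM test dose, taken to imply half-maximal potency below 2 µM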;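 note: 0% = DMSO untreated growth and 100% = chloroquine plus artemisinin killed control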). The conditions noted are these: P. falciparum Dd2 in RBCs, LDH growth readout, 72 h; at 2 µM; hits give high values.
Assay [2] can be described thus: human hepatoma cell viability loss – ATP luminescence, cytotoxicity control for P. falciparum antimalarial project, primary screen (AID 2303;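 active = inhibition above 50%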;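 note: 0% = DMSO wells and 100% = digitonin-killed cells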). The conditions noted are these: HepG2 viability, 24-48 h, at 10 µM, hits give high values.
Assay [3] has as its target L-lactate dehydrogenase (Plasmodium falciparum (isolate CDC / Honduras)) (UniProt Q27743). Put plainly: PfLDH activity inhibition – cell lysate, 3D7 strain, counter-screen for P. falciparum growth inhibition project (AID 2304).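 Note: 0% = vehicle and 100% = reference inhibitor.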 The conditions noted are these: P. falciparum 3D7 crude extract, LDH APAD/NBT absorbance; at 2 µM; hits give high values. Background: A counterscreen serves to expose hits that act by an unwanted route or on another target.

A short description of assay [4]: inhibition of 3D7 malaria parasite growth – strain 3D7 (AID 2306).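 Note: 0% = DMSO wells and 100% = chloroquine plus artemisinin control wells.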 The note with it: P. falciparum 3D7 erythrocytic growth, LDH absorbance, 72 h; at 2 µM; hits give high values.
Assay [5] has as its target Calcium-dependent protein kinase 1 (Plasmodium falciparum (isolate 3D7)) (UniProt P62344). The experiment in a line: PfCDPK1 kinase inhibitors, biochemical, TCAMS library (AID 1159585; cut-off not given, nearly all actives have IC50 up to about 0.98 µM;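 note: inhibitors leave more ATP so luminescence rises with inhibition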). The conditions noted are these: recombinant PfCDPK1, Kinase-Glo ATP depletion luminescence.
Assay [6] deals with Plasmodium falciparum protein kinase 6 (PK6, PF3D7_1337100) (UniProt Q8IDW1). Put plainly: PfPK6 kinase inhibitors, biochemical, TCAMS library (AID 1159586). The note with it: recombinant PfPK6, Kinase-Glo ATP depletion luminescence.
Assay [7] concerns the target Protein kinase 7 (PK7), Plasmodium falciparum 3D7 (PF3D7_0213400) (UniProt Q7YTF7). The experiment in a line: inhibition of Plasmodium PK7 catalytic activity – biochemical, TCAMS antimalarial set, Kinase-Glo luminescence (AID 1159587). The note with it: recombinant PfPK7, Kinase-Glo ATP depletion luminescence. For orientation: Kinase-Glo reads ATP consumption through a luciferase reaction.

In assay [8] the target is Calcium-dependent protein kinase 4 (Plasmodium falciparum (isolate 3D7)) (UniProt Q8IBS5). Put plainly: PfCDPK4 kinase inhibitors, biochemical, TCAMS library (AID 1159588; cut-off not given, nearly all actives have IC50 up to about 0.91 µM). The note with it: recombinant PfCDPK4, Kinase-Glo ATP depletion luminescence.

Unmarked numbers belong to inactive results. For part of these data: Entries with a potency or affinity are not part of this list. Calls of active or inactive are those of the source. Unless noted, the rule behind the calls is not given here.

Sequence of Plasmodium falciparum protein kinase 6 (PK6, PF3D7_1337100) (Q8IDW1 1-305): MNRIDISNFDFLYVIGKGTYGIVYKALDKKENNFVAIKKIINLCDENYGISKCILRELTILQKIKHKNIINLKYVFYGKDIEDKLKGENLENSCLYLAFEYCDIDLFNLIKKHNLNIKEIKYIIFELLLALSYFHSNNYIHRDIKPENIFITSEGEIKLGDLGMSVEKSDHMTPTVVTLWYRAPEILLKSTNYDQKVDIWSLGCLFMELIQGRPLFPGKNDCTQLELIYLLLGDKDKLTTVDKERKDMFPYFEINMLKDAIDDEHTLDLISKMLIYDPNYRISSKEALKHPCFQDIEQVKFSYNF
Sequence of Calcium-dependent protein kinase 4 (Plasmodium falciparum (isolate 3D7)) (Q8IBS5 whole entry, looked up): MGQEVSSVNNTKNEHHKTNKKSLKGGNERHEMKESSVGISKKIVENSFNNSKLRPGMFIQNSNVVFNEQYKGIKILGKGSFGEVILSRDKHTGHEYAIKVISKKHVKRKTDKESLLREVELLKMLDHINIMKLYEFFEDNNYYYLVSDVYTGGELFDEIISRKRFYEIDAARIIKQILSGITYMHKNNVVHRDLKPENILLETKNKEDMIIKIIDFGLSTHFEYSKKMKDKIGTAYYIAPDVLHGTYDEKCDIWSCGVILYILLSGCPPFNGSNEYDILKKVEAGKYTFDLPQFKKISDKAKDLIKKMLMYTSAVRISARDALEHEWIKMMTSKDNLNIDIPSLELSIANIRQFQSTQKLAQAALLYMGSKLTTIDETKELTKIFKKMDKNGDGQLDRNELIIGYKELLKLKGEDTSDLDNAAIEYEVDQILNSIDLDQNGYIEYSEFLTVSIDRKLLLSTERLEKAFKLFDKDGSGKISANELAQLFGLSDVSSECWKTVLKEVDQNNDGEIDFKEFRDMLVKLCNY
Sequence of L-lactate dehydrogenase (Plasmodium falciparum (isolate CDC / Honduras)) (Q27743 whole entry, looked up): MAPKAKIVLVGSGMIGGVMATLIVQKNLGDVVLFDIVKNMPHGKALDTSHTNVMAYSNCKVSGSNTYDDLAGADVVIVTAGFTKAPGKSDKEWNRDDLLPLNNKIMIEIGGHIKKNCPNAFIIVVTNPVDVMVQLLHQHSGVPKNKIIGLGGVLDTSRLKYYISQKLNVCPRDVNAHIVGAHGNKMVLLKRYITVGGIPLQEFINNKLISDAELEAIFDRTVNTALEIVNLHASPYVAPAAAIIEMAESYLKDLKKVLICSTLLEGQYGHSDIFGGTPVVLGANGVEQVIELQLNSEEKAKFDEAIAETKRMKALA
Sequence of Protein kinase 7 (PK7), Plasmodium falciparum 3D7 (PF3D7_0213400) (Q7YTF7 1-343): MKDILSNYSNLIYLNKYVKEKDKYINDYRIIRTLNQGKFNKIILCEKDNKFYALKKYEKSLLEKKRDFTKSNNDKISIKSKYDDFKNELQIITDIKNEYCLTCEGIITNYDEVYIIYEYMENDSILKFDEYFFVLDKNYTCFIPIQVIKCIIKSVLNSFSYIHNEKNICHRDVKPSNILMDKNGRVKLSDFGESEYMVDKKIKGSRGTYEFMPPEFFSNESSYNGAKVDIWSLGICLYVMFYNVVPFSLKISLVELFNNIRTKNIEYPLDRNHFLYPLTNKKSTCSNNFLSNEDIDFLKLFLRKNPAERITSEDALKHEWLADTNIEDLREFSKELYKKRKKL
Sequence of Calcium-dependent protein kinase 1 (Plasmodium falciparum (isolate 3D7)) (P62344 whole entry, looked up): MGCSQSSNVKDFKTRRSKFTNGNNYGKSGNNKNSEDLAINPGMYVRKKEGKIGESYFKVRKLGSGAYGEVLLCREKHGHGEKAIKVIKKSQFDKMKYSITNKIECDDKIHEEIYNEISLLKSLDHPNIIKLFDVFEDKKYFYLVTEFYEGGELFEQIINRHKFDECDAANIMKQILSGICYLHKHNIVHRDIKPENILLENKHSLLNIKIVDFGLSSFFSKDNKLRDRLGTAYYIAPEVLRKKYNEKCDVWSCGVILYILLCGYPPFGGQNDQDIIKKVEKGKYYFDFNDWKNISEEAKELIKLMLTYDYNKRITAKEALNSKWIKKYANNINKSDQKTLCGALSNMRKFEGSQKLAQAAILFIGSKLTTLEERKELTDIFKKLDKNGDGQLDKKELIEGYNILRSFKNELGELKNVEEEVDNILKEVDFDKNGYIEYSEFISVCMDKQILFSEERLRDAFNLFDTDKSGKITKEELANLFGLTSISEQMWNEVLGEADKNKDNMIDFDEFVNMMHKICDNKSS

In general, inhibition refers to the drop in the measured response relative to a control, in per cent. As for `CN1CCC(NCc2cccc(-c3cnc(NCc4ccccc4)nc3)c2)CC1`, the figures for the growth inhibition in assay [1] and in assay [4] were 67% (active) and 102% (active), respectively. In addition, the inhibition in assay [2] is 12%; in assay [3] it was 4%. Besides, the outcome in assay [5], in assay [6], in assay [7] and in assay [8] was inactive.

Consider `COc1ccc2nccc([C@@H](O)CN3CCC(NCc4nc5ccc(F)cc5[nH]4)CC3)c2c1`, for which the figures for the growth inhibition in assay [1] and in assay [4] were 4% and 100% (active), respectively. The inhibition in assay [2] is 20%; in assay [3], -2%. In addition, the outcome in assay [5], in assay [6], in assay [7] and in assay [8] was inactive.

In the case of `O=C(Cc1cnc[nH]1)Nc1ccc(-c2ccc(-c3nc4ccc(C(F)(F)F)cc4[nH]3)s2)cc1`, the results for the growth inhibition in assay [1] and in assay [4] were 99% (active) and 101% (active), respectively. Moreover, the figures for the inhibition in assay [2] and in assay [3] were 48% and 0%, respectively. Also, the result in assay [5], in assay [6], in assay [7] and in assay [8] was inactive.

Turning to `COc1cc2nc(N3CCC(CNC(=O)c4ccc(-c5ccc(C#N)cc5)cc4)CC3)nc(N)c2cc1OC`, the growth inhibition in assay [1] was 99% (active); in assay [4], 100% (active). In addition, the inhibition was 21% in assay [2] and -4% in assay [3]. Also, the outcome in assay [5], in assay [6], in assay [7] and in assay [8] was inactive.

For the compound `COc1cccc(CN2CCCN(Cc3cccc(NC(=O)c4ccc(-c5ccccc5)cc4)c3)CC2)c1`, the growth inhibition in assay [1] was 8%; in assay [4], 86% (active). For the same compound, the inhibition in assay [2] was 35%; in assay [3] it was -1%. Moreover, the result in assay [5], in assay [6], in assay [7] and in assay [8] was inactive.

`CCN(CC)CCN(Cc1ccc(-c2ccc(C(F)(F)F)cc2)cc1)C(=O)Cn1c(CCc2c(F)ccc(F)c2F)nc(=O)c2ccccc21`: the figures for the growth inhibition in assay [1] and in assay [4] were 62% (active) and 98% (active), respectively. For the same compound, the figures for the inhibition in assay [2] and in assay [3] were 44% and -6%, respectively. Also, the outcome in assay [5], in assay [6], in assay [7] and in assay [8] was inactive.

With `Cc1ccccc1Nc1nc(NCCCO)c2ccccc2n1`, the growth inhibition is 50% (active) in assay [1] and 83% (active) in assay [4]. In addition, the inhibition was -1% in assay [2] and -5% in assay [3]. In addition, the result in assay [5], in assay [6], in assay [7] and in assay [8] was inactive.

For the compound `c1ccc2cc3c(NCCN4CCOCC4)ccnc3cc2c1`, the growth inhibition in assay [1] was 98% (active); in assay [4] it was 99% (active). For the same compound, the inhibition in assay [2] and in assay [3] was -1% throughout. The result in assay [5], in assay [6], in assay [7] and in assay [8] was inactive.

Regarding `O=C(NCC1CCN(CC2CCCCC2)C1)c1cc(-c2cccc(Cl)c2)cs1` (centres undefined), the growth inhibition in assay [1] was 8%; in assay [4], 85% (active). The inhibition in assay [2] is 51% (active); in assay [3], 5%. The result in assay [5], in assay [6], in assay [7] and in assay [8] was inactive.

Consider `O=C1OC2(CN1CC1CCN(Cc3ccc(O)cc3Cl)C1)c1ccccc1-c1ccccc12` (centres undefined), for which the growth inhibition in assay [1] and in assay [4] was 84% (active) each time. Further, the inhibition in assay [2] is 16%; in assay [3], 2%. The outcome in assay [5], in assay [6], in assay [7] and in assay [8] was inactive.

Take `N#Cc1ccc(N2C[C@@H](OCc3ccccc3)C[C@H]2C(=O)NCCC(c2ccccc2)c2ccccc2)c2ccccc12`: the results for the growth inhibition in assay [1] and in assay [4] were 96% (active) and 93% (active), respectively. In addition, the inhibition is 11% in assay [2] and -6% in assay [3]. In addition, the outcome in assay [5], in assay [6], in assay [7] and in assay [8] was inactive.

For `COc1cc(CCOc2c(C)nc(N)nc2N)cc(OC)c1OC`, the growth inhibition was -3% in assay [1] and 93% (active) in assay [4]. Moreover, the figures for the inhibition in assay [2] and in assay [3] were 59% (active) and 4%, respectively. For the same compound, the outcome in assay [5], in assay [6], in assay [7] and in assay [8] was inactive.

With `CC1(CCc2ccccc2)N=C(Nc2ccc(Cl)cc2)N=C(N)C1c1ccc(Cl)c(Cl)c1` (centres undefined), the growth inhibition in assay [1] is 98% (active); in assay [4], 102% (active). In addition, the inhibition was 81% (active) in assay [2] and -6% in assay [3]. Also, the outcome in assay [5], in assay [6], in assay [7] and in assay [8] was inactive.

As for `COC(=O)c1ccc2c(-c3nc4ccc(OC)cc4[nH]3)c[nH]c2c1`, the growth inhibition in assay [1] was 31%; in assay [4] it was 95% (active). Moreover, the inhibition in assay [2] was 0%; in assay [3], 5%. Moreover, the result in assay [5], in assay [6], in assay [7] and in assay [8] was inactive.

Take `COc1c(C2CCN(CCCCNC(=O)c3ccc(-c4ccc(NC(=O)C(F)(F)F)cc4)cc3)CC2)ccc2c1CCCC2`: the growth inhibition in assay [1] was 33%; in assay [4] it was 86% (active). Also, the values for the inhibition in assay [2] and in assay [3] were 95% (active) and 8%, respectively. For the same compound, the outcome in assay [5], in assay [6], in assay [7] and in assay [8] was inactive.

Regarding `Cc1c(Cc2ccccc2Cl)cnc2nc(N)nc(N)c12`, the values for the growth inhibition in assay [1] and in assay [4] were 96% (active) and 91% (active), respectively. Further, the inhibition is 67% (active) in assay [2] and -2% in assay [3]. For the same compound, the outcome in assay [5], in assay [6], in assay [7] and in assay [8] was inactive.

In the case of `CCNc1cc(C(=O)N[C@@H](Cc2ccccc2)[C@H](O)CNCCC(C)(C)C)c(F)c(N2CCCCS2(=O)=O)c1`, the growth inhibition in assay [1] was 93% (active); in assay [4] it was 98% (active). Moreover, the inhibition in assay [2] and in assay [3] was 2% throughout. Moreover, the outcome in assay [5], in assay [6], in assay [7] and in assay [8] was inactive.

Turning to `Cc1[nH]c(C)c(-c2ccc(S(=O)(=O)c3ccc(Cl)cc3)cc2)c(=O)c1Cl`, the results for the growth inhibition in assay [1] and in assay [4] were 96% (active) and 98% (active), respectively. For the same compound, the inhibition in assay [2] is -5%; in assay [3], 9%. The result in assay [5], in assay [6], in assay [7] and in assay [8] was inactive.
